Assay results: the supplement of paper PMC10849652
The full data set covers some 7,900 targets. This sample favours those with a hit. About 0.6% of all pairs of compound and target were hits.

Experiments:
Assay in all cases: log2 fold change, soluble protein after heating vs DMSO (PISA); higher = thermal stabilisation; K562 cells, 10 uM, 30 min; active = over 0.2 and 3.5 SD of the protein, either way, in both replicates (recomputed)
bafetinib = compound: Cc1ccc(NC(=O)c2ccc(CN3CC[C@H](N(C)C)C3)c(C(F)(F)F)c2)cc1Nc1nccc(-c2cncnc2)n1 [bafetinib]
Method in brief: (§1)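 Aliquots of K562 cells (2×10^6 cells/mL) treated with 10 μM compound for 30 min were heated for 3 min over 48°C-58°C. After pooling and extraction in PBS with 0.5% NP-40 at 4°C, soluble protein from a 21,000xg, 90 min spin was quantified by TMTpro 16plex LC-MS/MS with channel sums equalised. Thermal stability is expressed against control samples, from duplicates, as a log2 fold change.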

[1] = compound: Cc1cccc(CC(=O)N2CCc3c2ccc(-c2cn(C)c4ncnc(N)c24)c3F)n1
Method in brief: as §1

dasatinib = compound: Cc1nc(Nc2ncc(C(=O)Nc3c(C)cccc3Cl)s2)cc(N2CCN(CCO)CC2)n1 [dasatinib]
Method in brief: as §1

[2] = compound: Cn1cc(-c2ccc3c(c2)CCN3C(=O)Cc2cccc(C(F)(F)F)c2)c2c(N)ncnc21
Method in brief: as §1

[3] = compound: Cn1cc(-c2ccc3nnc(C(F)(F)c4ccc5ncccc5c4)n3n2)cn1
Method in brief: as §1

mubritinib = compound: FC(F)(F)c1ccc(/C=C/c2nc(COc3ccc(CCCCn4ccnn4)cc3)co2)cc1 [mubritinib]
Method in brief: as §1

[4] = compound: NC(=O)Nc1cc(-c2cccc(F)c2)sc1C(=O)N[C@H]1CCCNC1
Method in brief: as §1

[5] = compound: NC(=O)c1cnc(N[C@@H]2CCCC[C@@H]2N)nc1Nc1cccc(-n2nccn2)c1
Method in brief: as §1

[6] = compound: NC1(c2ccc(-c3nc4ccn5c(=O)[nH]nc5c4cc3-c3ccccc3)cc2)CCC1
Method in brief: as §1

[7] = compound: NCC(=O)Nc1ccc(-n2nc(C(F)(F)F)cc2-c2ccc3c(ccc4ccccc43)c2)cc1
Method in brief: as §1

entinostat = compound: Nc1ccccc1NC(=O)c1ccc(CNC(=O)OCc2cccnc2)cc1 [entinostat]
Method in brief: as §1

vorinostat = compound: O=C(CCCCCCC(=O)Nc1ccccc1)NO [vorinostat]
Method in brief: as §1

silmitasertib = compound: O=C(O)c1ccc2c(c1)nc(Nc1cccc(Cl)c1)c1ccncc12 [silmitasertib]
Method in brief: as §1

nilotinib = compound: Cc1cn(-c2cc(NC(=O)c3ccc(C)c(Nc4nccc(-c5cccnc5)n4)c3)cc(C(F)(F)F)c2)cn1 [nilotinib]
Method in brief: as §1

[8] = compound: Cc1nc(Nc2n[nH]c3c2CN(C(=O)N[C@H](CN(C)C)c2ccccc2)C3(C)C)c2sccc2n1
Method in brief: as §1

[9] = compound: Cc1ncc(-c2ccnc(Nc3ccc(S(C)(=O)=O)cc3)n2)n1C(C)C
Method in brief: as §1

tipifarnib = compound: Cn1cncc1[C@@](N)(c1ccc(Cl)cc1)c1ccc2c(c1)c(-c1cccc(Cl)c1)cc(=O)n2C [tipifarnib]
Method in brief: as §1

[10] = compound: O=C1NC(=O)C(c2cnc3ccccn23)=C1c1cn2c3c(cc(F)cc13)CN(C(=O)N1CCCCC1)CC2
Method in brief: as §1

citarinostat = compound: O=C(CCCCCCNC(=O)c1cnc(N(c2ccccc2)c2ccccc2Cl)nc1)NO [citarinostat]
Method in brief: as §1

[11] = compound: c1cc(OCCN2CCCCC2)cc(-c2n[nH]c3ccc(-c4nnc[nH]4)cc23)c1
Method in brief: as §1

Measured: log2 fold change

PRKD3 (UniProt O94806)
Chain of UniProt O94806 (O94806 whole entry, looked up): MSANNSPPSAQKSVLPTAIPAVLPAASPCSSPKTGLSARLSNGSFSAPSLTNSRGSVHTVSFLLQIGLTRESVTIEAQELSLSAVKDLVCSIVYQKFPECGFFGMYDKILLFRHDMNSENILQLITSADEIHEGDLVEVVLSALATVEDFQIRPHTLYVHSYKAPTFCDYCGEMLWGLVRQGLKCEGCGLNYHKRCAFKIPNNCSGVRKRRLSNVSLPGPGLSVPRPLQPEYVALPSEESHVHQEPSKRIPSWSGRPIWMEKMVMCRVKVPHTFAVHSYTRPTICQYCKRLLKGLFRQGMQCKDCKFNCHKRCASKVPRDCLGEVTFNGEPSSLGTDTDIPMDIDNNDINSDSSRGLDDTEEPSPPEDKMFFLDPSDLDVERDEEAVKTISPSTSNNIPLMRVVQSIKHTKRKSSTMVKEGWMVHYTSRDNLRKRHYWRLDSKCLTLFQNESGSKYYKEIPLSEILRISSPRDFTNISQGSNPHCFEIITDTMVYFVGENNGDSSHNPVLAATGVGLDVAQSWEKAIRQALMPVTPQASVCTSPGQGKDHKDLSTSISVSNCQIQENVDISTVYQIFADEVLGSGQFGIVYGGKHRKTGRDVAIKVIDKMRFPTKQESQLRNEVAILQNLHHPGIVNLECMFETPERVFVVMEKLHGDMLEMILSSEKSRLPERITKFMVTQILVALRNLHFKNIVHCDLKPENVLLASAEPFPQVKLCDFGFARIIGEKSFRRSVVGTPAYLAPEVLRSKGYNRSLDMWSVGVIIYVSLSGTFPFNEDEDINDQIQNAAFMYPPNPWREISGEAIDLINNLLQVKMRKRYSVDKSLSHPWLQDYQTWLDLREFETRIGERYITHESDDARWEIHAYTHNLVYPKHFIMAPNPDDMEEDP
inactive: bafetinib -0.011 | [1] -0.231 | dasatinib -0.258 | [2] -0.079 | [3] 0.006 | mubritinib -0.062 | [4] -0.565 | [5] -0.263 | [6] -0.285 | [7] -0.213 | entinostat 0.34 | vorinostat 0.096 | silmitasertib 0.021

PBX2 (UniProt P40425)
inactive: bafetinib 0.019 | [1] 0.042 | nilotinib -0.057 | [8] -0.071 | dasatinib -0.202 | [9] -0.034 | [2] 0.013 | [3] -0.091 | tipifarnib -0.116 | mubritinib 0.027 | [4] 0.089 | [5] -0.016 | [6] -0.203 | [7] -0.065 | entinostat 0.058 | vorinostat 0.196 | silmitasertib 0.003 | [10] -0.168

PTTG1 (UniProt O95997)
inactive: bafetinib 0.062 | [1] 0.021 | nilotinib -0.025 | [8] -0.011 | dasatinib 0.031 | [9] -0.116 | [2] 0.024 | [3] -0.066 | tipifarnib -0.013 | mubritinib 0.033 | [4] -0.006 | [5] -0.098 | [6] -0.015 | [7] -0.071 | entinostat 0.035 | vorinostat -0.043 | citarinostat 0.027 | silmitasertib -0.002 | [10] -0.023 | [11] -0.128

PTGFRN (UniProt Q9P2B2)
Chain of UniProt Q9P2B2 (Q9P2B2 whole entry, looked up): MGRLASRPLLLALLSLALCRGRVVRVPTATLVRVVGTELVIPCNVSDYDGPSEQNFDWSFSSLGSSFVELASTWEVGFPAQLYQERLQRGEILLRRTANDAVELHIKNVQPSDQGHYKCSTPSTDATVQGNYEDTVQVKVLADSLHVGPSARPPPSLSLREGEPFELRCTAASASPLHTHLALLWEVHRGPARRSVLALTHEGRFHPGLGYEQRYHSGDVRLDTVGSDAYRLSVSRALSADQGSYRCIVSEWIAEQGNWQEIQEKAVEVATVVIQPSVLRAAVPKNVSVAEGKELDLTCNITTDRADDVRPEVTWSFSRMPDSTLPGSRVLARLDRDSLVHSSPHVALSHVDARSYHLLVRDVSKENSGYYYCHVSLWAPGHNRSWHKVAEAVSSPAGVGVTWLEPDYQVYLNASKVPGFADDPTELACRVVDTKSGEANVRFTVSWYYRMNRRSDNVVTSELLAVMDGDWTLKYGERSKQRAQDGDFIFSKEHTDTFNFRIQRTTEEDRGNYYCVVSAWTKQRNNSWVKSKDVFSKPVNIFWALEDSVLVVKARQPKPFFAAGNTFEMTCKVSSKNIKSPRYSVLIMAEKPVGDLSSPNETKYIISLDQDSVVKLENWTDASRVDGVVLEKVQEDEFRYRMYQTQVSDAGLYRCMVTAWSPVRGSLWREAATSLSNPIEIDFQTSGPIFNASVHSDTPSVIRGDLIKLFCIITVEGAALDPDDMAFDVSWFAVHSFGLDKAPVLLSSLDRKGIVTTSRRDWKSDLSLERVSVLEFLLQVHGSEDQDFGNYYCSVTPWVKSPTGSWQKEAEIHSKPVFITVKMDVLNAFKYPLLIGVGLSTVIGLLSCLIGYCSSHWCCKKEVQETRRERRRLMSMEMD
inactive: bafetinib -0.061 | [1] -0.04 | nilotinib 0.087 | [8] 0.024 | dasatinib 0.046 | [9] 0.048 | [2] 0.038 | [3] 0.009 | tipifarnib 0.032 | mubritinib 0.065 | [4] -0.115 | [5] 0.083 | [6] 0.013 | [7] 0.014 | entinostat -0.071 | vorinostat -0.055 | citarinostat 0.021 | silmitasertib -0.006 | [10] -0.007 | [11] -0.104

PARP16 isoform 3 (UniProt Q8N5Y8)
inactive: bafetinib 0.096 | [1] -0.005 | nilotinib -0.034 | [8] -0.019 | dasatinib -0.009 | [9] 0.053 | [2] 0.011 | tipifarnib -0.092 | mubritinib 0.089 | [4] 0.116 | [5] 0.077 | [6] 0.239 | [7] -0.036 | entinostat 0.053 | vorinostat 0.117 | citarinostat 0.006 | silmitasertib -0.197 | [10] -0.022 | [11] -0.065

PBK (UniProt Q96KB5)
inactive: bafetinib 0.064 | [1] 0.064 | nilotinib -0.053 | [8] -0.152 | dasatinib -0.084 | [9] 0.078 | [2] -0.004 | [3] 0.059 | tipifarnib -0.067 | mubritinib -0.06 | [4] -0.1 | [5] -0.045 | [6] -0.098 | [7] -0.088 | entinostat 0.095 | vorinostat 0.154 | citarinostat 0.119 | silmitasertib 0.157 | [10] 0.02 | [11] -0.011

PSMD8 (UniProt K7EK21)
inactive: [2] -0.216

PAN2 (UniProt Q504Q3)
Chain of UniProt Q504Q3 (Q504Q3 whole entry, looked up): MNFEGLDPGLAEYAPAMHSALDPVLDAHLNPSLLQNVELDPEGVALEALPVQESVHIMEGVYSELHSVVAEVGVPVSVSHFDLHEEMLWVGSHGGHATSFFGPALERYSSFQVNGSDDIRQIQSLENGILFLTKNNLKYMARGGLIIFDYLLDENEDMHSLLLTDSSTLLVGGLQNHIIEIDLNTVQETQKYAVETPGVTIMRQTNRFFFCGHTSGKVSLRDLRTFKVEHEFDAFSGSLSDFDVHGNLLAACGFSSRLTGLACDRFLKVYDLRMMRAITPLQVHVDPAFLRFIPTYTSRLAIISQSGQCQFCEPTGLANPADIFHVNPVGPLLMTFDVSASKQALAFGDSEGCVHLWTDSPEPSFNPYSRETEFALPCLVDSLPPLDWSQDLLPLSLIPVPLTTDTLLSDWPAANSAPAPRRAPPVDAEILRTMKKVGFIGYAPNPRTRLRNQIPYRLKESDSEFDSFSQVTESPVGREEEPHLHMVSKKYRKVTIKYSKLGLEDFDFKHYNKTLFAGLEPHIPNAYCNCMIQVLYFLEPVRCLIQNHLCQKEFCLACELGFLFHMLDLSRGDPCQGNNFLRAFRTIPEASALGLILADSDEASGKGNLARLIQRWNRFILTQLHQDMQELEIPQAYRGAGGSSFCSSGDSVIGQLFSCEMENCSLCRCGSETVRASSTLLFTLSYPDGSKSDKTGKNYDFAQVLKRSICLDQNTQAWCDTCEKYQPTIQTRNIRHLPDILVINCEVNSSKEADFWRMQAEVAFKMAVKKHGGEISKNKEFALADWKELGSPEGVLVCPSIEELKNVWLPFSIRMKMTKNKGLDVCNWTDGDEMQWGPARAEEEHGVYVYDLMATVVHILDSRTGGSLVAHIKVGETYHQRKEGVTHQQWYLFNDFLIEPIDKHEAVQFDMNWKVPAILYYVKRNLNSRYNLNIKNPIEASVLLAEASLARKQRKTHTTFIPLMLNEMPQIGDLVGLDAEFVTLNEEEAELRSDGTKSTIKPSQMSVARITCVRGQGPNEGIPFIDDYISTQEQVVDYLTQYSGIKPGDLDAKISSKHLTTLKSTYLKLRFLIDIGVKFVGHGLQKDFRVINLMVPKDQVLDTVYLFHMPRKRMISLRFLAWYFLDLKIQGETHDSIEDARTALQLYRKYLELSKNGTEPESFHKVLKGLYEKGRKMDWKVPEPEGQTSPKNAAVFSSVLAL
inactive: bafetinib -0.052 | nilotinib -0.123 | [8] -0.02 | dasatinib 0.013 | [9] -0.09 | [7] -0.198 | citarinostat -0.127 | [11] 0.002

PMS2CL (UniProt Q68D20)
Chain of UniProt Q68D20 (Q68D20 whole entry, looked up): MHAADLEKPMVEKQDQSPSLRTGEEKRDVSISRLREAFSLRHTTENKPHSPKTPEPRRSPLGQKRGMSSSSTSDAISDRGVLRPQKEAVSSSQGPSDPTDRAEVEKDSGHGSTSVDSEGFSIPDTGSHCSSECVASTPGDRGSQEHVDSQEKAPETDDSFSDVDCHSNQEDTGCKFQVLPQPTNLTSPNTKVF
inactive: nilotinib -0.189 | [8] -0.154 | [9] 0.115 | [3] -0.128 | mubritinib -0.054 | [6] 0.185 | silmitasertib 0.095 | [10] 0.062

PSMC3 (UniProt E9PLG2)
inactive: bafetinib 0.147 | dasatinib 0.258 | mubritinib 0.059 | [4] -0.62 | [6] -0.077 | [7] 0.117 | entinostat -0.438 | silmitasertib 0.097 | [10] -0.327

PEX5 isoform 4 (UniProt P50542)
inactive: dasatinib 0.139 | [2] 0.219 | [3] -0.078 | [4] 0.019 | [5] 0.002 | [7] 0.041 | entinostat 0 | [10] 0.163

PCNX1 (UniProt Q96RV3)
inactive: bafetinib -0.112 | nilotinib 0.007 | [8] 0.009 | [9] 0 | tipifarnib 0.305 | mubritinib -0.019 | [6] 0.042 | [7] -0.043 | citarinostat -0.237 | silmitasertib -0.11 | [10] -0.14 | [11] -0.269

PDIK1L (UniProt Q8N165)
inactive: bafetinib 0.166 | nilotinib -0.026 | dasatinib -0.081 | [9] -0.037 | [2] 0.05 | [3] 0.13 | tipifarnib -0.152 | mubritinib 0.034 | [5] -0.025 | [6] -0.075 | [7] -0.225 | entinostat -0.094 | citarinostat 0.016 | silmitasertib 0.035 | [10] 0.019 | [11] -0.162
active: [8] 0.578 | [4] 0.566

PIM1 isoform 2 (UniProt P11309)
Chain of UniProt P11309 (P11309 whole entry, looked up): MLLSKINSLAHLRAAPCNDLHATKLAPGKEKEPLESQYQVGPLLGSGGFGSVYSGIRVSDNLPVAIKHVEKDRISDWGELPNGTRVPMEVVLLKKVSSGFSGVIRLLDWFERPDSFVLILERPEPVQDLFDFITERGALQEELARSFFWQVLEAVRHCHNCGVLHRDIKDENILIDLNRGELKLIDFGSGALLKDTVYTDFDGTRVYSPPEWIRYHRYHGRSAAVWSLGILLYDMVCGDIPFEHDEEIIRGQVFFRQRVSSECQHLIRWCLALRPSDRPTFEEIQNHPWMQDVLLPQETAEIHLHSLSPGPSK
inactive: [1] -0.263 | mubritinib 0.721 | [6] 0.388 | vorinostat -0.123 | silmitasertib 0.575

PPP1R12B isoform 6 (UniProt O60237)
inactive: bafetinib -0.024 | nilotinib -0.004 | [8] -0.191 | [9] 0.007

PTP4A3 (UniProt O75365)
inactive: bafetinib 0.162 | [7] -0.105

POLB (UniProt P06746)
inactive: [1] -0.081 | nilotinib -0.103 | [8] -0.134 | dasatinib -0.04 | [9] 0.009 | [2] 0.143 | [3] -0.133 | tipifarnib 0.043 | [4] -0.103 | entinostat 0.107 | vorinostat -0.106 | citarinostat 0.189 | [10] 0.113 | [11] -0.026

PUF60 isoform 2 (UniProt Q9UHX1)
inactive: bafetinib -0.089 | dasatinib -0.173 | [2] 0.043 | [3] -0.103 | tipifarnib -0.159 | mubritinib -0.257 | [5] 0.024 | [6] -0.137 | [7] 0.21 | silmitasertib 0.069

PPP2R5C isoform 2 (UniProt Q13362)
Chain of UniProt Q13362 (Q13362 whole entry, looked up): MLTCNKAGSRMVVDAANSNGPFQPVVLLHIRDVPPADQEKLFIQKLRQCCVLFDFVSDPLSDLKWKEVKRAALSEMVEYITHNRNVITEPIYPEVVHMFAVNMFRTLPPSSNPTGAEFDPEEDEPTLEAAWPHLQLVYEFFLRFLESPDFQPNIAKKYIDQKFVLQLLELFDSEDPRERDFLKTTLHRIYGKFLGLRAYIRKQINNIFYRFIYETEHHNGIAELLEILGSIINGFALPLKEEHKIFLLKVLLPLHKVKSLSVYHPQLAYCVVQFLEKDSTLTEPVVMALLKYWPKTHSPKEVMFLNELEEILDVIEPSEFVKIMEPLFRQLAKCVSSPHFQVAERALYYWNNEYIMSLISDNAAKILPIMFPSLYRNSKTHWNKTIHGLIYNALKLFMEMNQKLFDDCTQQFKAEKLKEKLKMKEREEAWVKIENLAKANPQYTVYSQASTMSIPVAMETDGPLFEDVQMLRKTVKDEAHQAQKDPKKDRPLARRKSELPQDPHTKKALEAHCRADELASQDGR
inactive: bafetinib 0.046 | [3] 0.037 | mubritinib -0.057 | [6] -0.183 | citarinostat 0.069 | silmitasertib -0.064 | [11] 0.105

PCBP2 (UniProt F8VZX2)
inactive: bafetinib 0.029 | nilotinib 0.029 | [8] -0.112 | dasatinib -0.144 | [9] 0.049 | [2] -0.022 | [3] -0.196 | mubritinib -0.153 | [6] 0.158 | silmitasertib 0.193

PDE4DIP (UniProt E9PS60)
inactive: [2] -0.007 | [7] -0.172 | citarinostat 0.06 | [11] -0.051

PDE4A (UniProt P27815)
Chain of UniProt P27815 (P27815 whole entry, looked up): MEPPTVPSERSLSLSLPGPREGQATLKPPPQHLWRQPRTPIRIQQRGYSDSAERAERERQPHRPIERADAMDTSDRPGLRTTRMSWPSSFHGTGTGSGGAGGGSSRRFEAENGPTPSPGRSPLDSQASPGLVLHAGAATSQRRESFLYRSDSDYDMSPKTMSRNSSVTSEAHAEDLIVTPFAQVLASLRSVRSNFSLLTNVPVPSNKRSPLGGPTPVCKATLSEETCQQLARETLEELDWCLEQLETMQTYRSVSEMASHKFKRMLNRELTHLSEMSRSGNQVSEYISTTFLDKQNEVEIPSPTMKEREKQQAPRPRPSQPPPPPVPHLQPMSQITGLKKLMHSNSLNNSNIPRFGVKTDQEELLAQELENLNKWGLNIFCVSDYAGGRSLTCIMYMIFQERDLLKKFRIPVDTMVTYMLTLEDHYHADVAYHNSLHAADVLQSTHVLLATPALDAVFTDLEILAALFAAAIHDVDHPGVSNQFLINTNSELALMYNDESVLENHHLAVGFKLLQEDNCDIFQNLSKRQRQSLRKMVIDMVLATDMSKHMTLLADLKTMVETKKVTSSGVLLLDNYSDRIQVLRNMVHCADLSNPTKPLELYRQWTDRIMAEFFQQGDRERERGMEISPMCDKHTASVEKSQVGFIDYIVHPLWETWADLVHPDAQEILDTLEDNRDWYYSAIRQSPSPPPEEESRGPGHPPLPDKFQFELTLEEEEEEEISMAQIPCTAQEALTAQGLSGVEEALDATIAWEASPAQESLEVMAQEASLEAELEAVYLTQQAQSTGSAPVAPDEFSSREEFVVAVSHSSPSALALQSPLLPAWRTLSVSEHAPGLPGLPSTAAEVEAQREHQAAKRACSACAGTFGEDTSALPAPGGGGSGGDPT
inactive: bafetinib -0.157 | [2] -0.016 | [3] 0.021 | tipifarnib -0.108 | [7] 0.047 | [10] -0.017
active: [5] -0.67

PHRF1 (UniProt Q9P1Y6)
inactive: [3] 0.084 | tipifarnib 0.159 | mubritinib -0.099 | [6] 0.148 | silmitasertib 0.176

PSD3 (UniProt Q9NYI0)
inactive: nilotinib -0.117 | [8] 0.029 | [9] 0.014 | [2] -0.002 | [3] 0.071 | tipifarnib -0.062 | mubritinib -0.035 | [6] -0.14 | [7] -0.113 | citarinostat 0.017 | silmitasertib -0.095 | [11] -0.02
active: [5] -0.262

PSMA3 (UniProt G3V4X5)
inactive: bafetinib 0.159 | [3] 0.174 | tipifarnib 0.067 | [7] -0.055
